Laboratory results from ChEMBL document CHEMBL1201862, “PubChem BioAssay data set” (2004).
About 140 (12%) of roughly 1,200 compounds were called active. The calls are words filed in the database; no cut-off is given here. The sample as a whole holds a higher share of actives than the screen did.

test: restoration of mutant CFTR halide transport – FRT cells, YFP quenching, cherry-pick, dose response (AID 743402); format: functional, cell-based

Compound | AbsAC35
N#Cc1ccc(-c2cccs2)nc1SCc1cccnc1 | 107 µM (active)
CCN(CC)CCC(=O)Nc1cccc2c1C(=O)c1ccccc1C2=O | 40.8 µM (active)
COc1ccc(NC(=O)C(=O)NCC2CCCN2S(=O)(=O)c2cccs2)cc1 (stereo not given) | 87.6 µM (active)
COc1ccc(C2=Nn3c(nnc3-c3ccccc3OC)SC2)cc1OC1CCOC1 (stereo not given) | 160 µM (active)
O=c1c(O)c(-c2cccs2)oc2ccc(Cl)cc12 | 30.3 µM (active)
O=C(OCc1ccc(Br)cc1)c1cc([N+](=O)[O-])ccc1N1CCOCC1 | 28.4 µM (active)
COc1ccc(C2C3=C(COC3=O)Oc3cc4c(cc32)OCO4)cc1OC (stereo not given) | 116 µM (active)
CC(=O)Nc1ccc(S(=O)(=O)N2c3ccccc3C(C)=CC2(C)C)cc1 | 42.7 µM (active)
CC(=O)c1cccc(-c2ccnc3c2CC(C(=O)NCc2ccco2)O3)c1 (stereo not given) | 40.3 µM (active)
CCc1ccc(OCCNc2cc(N3CCNC(C)C3)ccc2[N+](=O)[O-])cc1 (stereo not given) | 58.8 µM (active)
